Measurements published in ChEMBL document CHEMBL1961873, “Compounds: GSK PKIS; Assays: Nanosyn kinase panel” (2012).

Columns and labels:
[1] = target: Tyrosine-protein kinase CSK (Homo sapiens) (UniProt P41240); details: at 1 µM;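 also: each value is an averaged inhibition reading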
[2] = target: T1, Discoidin domain-containing receptor 2 (Homo sapiens) (UniProt Q16832); details: at 0.1 µM
T1 sequence (whole entry): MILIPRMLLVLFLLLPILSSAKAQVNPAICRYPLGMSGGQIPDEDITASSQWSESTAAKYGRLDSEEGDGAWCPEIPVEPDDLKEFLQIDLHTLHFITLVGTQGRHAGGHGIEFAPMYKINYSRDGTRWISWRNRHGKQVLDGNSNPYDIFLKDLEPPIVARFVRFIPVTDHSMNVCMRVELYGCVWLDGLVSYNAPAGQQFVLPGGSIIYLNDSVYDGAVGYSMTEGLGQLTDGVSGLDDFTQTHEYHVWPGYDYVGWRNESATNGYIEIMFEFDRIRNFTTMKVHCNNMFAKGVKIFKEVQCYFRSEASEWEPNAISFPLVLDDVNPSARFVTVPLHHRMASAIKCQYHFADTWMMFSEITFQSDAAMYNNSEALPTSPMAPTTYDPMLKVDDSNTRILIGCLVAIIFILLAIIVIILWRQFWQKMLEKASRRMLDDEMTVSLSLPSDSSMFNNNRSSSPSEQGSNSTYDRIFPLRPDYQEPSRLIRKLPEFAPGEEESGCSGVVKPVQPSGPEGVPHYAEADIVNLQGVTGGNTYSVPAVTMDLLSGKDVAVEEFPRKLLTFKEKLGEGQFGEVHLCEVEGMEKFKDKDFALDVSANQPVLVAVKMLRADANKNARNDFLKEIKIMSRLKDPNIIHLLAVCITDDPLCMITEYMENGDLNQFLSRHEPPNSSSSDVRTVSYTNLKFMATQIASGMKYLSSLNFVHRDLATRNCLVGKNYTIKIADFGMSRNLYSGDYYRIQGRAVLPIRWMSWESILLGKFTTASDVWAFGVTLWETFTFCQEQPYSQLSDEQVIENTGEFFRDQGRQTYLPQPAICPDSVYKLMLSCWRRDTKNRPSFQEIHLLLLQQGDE

[3] = target: T1, Discoidin domain-containing receptor 2 (Homo sapiens); details: at 1 µM
[4] = target: Epidermal growth factor receptor (Homo sapiens) (UniProt P00533); details: at 0.1 µM
[5] = target: Epidermal growth factor receptor (Homo sapiens) (UniProt P00533); details: at 1 µM
[6] = test system: Epidermal growth factor receptor (Homo sapiens), P00533 [L858R]; details: at 0.1 µM
[7] = test system: Epidermal growth factor receptor (Homo sapiens), P00533 [L858R]; details: at 1 µM
[8] = test system: Epidermal growth factor receptor (Homo sapiens), P00533 [L861Q]; details: at 0.1 µM
Sequence of Epidermal growth factor receptor (Homo sapiens), P00533 [L861Q] (P00533 whole entry L861Q): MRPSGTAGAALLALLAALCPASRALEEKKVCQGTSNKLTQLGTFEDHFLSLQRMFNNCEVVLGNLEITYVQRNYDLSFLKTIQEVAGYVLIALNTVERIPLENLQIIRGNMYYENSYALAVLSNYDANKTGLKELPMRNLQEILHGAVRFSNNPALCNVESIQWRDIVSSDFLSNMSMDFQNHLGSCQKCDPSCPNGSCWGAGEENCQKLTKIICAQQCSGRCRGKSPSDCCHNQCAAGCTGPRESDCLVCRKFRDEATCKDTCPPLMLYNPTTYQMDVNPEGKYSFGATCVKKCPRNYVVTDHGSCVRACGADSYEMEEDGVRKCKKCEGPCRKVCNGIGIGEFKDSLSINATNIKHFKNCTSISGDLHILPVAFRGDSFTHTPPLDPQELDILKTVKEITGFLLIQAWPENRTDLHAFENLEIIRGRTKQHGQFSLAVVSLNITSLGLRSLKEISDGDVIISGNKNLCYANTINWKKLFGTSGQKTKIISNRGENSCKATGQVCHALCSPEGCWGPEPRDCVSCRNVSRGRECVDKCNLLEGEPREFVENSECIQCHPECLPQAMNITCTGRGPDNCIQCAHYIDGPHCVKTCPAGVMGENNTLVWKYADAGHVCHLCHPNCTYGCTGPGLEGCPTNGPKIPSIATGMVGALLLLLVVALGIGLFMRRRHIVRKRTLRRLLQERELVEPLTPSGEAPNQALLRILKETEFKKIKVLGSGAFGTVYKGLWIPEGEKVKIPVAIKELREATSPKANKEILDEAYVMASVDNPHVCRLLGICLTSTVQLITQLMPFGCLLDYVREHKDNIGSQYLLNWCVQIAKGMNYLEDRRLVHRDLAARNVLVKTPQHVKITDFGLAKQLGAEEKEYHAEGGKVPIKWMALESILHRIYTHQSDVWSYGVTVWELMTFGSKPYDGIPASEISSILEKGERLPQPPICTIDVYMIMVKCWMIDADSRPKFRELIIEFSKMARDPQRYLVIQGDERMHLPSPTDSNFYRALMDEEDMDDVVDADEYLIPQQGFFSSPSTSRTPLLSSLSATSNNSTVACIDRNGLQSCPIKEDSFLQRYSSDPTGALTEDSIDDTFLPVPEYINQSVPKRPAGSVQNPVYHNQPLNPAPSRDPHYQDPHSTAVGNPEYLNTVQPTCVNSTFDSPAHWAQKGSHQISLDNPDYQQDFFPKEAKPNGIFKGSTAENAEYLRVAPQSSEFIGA

[9] = test system: Epidermal growth factor receptor (Homo sapiens), P00533 [L861Q]; details: at 1 µM
[10] = test system: Epidermal growth factor receptor (Homo sapiens), P00533 [T790M]; details: at 0.1 µM
Sequence of Epidermal growth factor receptor (Homo sapiens), P00533 [T790M] (P00533 whole entry T790M): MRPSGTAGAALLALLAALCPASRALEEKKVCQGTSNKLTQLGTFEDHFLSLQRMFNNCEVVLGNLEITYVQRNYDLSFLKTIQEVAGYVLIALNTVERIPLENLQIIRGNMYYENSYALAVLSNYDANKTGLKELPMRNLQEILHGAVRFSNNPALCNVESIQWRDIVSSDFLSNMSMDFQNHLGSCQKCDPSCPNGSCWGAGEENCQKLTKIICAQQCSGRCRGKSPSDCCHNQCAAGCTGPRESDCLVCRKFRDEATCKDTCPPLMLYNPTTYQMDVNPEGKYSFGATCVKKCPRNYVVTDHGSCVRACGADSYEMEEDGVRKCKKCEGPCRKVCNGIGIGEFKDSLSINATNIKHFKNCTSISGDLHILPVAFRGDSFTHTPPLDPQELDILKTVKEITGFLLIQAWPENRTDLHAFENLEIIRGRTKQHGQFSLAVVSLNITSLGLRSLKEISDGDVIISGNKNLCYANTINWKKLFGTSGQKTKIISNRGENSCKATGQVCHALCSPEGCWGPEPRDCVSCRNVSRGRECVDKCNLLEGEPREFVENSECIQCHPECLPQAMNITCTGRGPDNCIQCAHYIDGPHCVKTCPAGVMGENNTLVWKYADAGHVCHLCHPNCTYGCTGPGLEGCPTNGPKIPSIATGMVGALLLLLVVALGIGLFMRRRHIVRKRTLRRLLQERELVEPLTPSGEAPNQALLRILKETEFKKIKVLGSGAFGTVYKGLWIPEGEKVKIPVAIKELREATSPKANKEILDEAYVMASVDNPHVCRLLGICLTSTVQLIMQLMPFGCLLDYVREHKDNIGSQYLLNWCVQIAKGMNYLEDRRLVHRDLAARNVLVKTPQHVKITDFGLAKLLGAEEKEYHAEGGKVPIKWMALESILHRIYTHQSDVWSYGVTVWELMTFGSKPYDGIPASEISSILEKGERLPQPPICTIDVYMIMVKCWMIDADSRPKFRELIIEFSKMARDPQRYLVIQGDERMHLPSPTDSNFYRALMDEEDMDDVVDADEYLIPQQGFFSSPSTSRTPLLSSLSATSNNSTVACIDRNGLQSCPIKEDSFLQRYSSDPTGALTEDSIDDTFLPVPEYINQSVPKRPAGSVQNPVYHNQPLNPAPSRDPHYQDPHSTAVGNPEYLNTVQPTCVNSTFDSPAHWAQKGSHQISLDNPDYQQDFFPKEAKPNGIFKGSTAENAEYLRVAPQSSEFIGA

[11] = test system: Epidermal growth factor receptor (Homo sapiens), P00533 [T790M]; details: at 1 µM
[12] = test system: Epidermal growth factor receptor (Homo sapiens), P00533 [L858R,T790M]; details: at 0.1 µM
Sequence of Epidermal growth factor receptor (Homo sapiens), P00533 [L858R,T790M] (P00533 whole entry T790M/L858R, looked up): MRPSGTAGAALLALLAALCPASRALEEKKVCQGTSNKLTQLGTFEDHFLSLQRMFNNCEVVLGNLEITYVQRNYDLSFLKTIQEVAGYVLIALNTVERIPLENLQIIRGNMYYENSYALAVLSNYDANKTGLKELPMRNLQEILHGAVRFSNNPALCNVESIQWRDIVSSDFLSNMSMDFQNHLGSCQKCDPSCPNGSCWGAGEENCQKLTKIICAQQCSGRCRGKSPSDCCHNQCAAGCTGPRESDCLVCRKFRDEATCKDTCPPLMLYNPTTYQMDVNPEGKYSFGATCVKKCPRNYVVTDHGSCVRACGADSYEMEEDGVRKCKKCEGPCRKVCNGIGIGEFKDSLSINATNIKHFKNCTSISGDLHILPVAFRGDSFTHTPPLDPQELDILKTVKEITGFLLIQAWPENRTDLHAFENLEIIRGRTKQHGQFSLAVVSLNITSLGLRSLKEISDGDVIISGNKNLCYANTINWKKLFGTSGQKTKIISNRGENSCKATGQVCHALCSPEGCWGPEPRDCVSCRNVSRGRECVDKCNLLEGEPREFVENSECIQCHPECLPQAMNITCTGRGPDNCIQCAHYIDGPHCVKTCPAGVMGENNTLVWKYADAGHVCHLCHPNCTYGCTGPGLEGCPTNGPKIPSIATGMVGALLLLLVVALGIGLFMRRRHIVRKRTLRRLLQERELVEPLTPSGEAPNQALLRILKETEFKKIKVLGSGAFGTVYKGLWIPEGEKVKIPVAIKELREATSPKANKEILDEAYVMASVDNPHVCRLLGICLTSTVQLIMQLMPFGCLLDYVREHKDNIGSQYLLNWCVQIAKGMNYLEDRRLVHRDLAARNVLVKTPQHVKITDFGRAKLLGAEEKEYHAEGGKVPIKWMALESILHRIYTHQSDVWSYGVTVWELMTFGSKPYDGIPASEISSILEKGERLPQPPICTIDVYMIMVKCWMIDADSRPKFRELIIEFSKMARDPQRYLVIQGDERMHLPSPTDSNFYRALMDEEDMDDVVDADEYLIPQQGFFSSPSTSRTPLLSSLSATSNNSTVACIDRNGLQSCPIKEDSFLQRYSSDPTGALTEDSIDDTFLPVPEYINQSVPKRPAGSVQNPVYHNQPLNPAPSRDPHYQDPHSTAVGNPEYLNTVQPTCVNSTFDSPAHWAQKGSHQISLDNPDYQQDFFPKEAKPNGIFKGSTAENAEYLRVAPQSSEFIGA

[13] = test system: Epidermal growth factor receptor (Homo sapiens), P00533 [L858R,T790M]; details: at 1 µM
[14] = target: Ephrin type-A receptor 2 (Homo sapiens) (UniProt P29317); details: at 0.1 µM
[15] = target: Ephrin type-A receptor 2 (Homo sapiens) (UniProt P29317); details: at 1 µM
[16] = target: T2, Ephrin type-A receptor 3 (Homo sapiens) (UniProt P29320); details: at 0.1 µM
T2 sequence (whole entry): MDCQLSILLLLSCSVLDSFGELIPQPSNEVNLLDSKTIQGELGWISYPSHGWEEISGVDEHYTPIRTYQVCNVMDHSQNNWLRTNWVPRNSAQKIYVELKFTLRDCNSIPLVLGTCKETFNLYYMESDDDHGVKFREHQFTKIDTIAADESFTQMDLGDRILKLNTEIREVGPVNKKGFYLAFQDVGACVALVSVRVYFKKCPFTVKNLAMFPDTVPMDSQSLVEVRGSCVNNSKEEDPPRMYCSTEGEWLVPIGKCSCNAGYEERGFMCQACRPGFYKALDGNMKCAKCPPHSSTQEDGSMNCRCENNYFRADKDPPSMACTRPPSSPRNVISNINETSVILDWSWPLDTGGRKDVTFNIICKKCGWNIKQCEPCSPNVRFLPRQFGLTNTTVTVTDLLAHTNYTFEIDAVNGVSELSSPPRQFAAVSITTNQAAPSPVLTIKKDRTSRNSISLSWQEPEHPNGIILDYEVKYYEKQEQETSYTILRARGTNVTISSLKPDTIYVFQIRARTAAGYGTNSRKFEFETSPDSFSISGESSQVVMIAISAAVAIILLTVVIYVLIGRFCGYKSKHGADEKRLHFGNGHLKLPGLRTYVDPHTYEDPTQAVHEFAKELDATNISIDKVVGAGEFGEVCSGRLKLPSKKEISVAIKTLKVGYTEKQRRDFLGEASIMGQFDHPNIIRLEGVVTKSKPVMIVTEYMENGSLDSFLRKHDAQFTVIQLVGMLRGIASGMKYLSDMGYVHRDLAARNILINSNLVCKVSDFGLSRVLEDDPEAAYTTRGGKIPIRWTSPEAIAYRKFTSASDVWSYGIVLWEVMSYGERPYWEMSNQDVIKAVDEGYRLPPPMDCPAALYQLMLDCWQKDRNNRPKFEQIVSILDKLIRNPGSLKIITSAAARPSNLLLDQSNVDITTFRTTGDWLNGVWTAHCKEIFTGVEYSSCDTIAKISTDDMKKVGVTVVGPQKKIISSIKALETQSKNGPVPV

[17] = target: T2, Ephrin type-A receptor 3 (Homo sapiens); details: at 1 µM
[18] = target: Ephrin type-A receptor 4 (Homo sapiens) (UniProt P54764); details: at 0.1 µM
Sequence of Ephrin type-A receptor 4 (Homo sapiens) (P54764 whole entry): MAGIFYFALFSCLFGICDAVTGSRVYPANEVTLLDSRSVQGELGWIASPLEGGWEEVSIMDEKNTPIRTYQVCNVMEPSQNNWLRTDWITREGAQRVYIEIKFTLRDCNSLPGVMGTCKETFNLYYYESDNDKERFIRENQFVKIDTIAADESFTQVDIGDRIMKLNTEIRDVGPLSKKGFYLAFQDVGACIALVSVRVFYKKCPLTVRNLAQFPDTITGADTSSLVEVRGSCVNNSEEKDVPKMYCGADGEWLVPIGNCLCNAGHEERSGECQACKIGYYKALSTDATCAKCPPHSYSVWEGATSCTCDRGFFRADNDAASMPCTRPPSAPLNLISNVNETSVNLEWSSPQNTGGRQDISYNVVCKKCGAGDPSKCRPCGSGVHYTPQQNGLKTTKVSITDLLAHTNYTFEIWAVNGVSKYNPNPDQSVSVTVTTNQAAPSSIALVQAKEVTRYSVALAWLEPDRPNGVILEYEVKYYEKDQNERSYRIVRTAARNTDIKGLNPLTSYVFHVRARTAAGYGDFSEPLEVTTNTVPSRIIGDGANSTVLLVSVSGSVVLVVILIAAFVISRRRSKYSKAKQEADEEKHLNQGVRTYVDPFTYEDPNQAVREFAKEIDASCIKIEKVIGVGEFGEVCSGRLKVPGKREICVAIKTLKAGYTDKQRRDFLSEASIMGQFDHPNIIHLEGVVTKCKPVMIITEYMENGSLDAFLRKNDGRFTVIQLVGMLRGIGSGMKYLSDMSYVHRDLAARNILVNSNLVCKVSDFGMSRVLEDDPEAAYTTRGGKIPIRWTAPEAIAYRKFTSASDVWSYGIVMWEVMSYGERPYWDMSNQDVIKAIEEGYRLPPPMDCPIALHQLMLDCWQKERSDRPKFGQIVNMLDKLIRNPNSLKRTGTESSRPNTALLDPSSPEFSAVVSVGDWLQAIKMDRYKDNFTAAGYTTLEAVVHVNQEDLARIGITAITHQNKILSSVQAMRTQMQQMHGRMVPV

[19] = target: Ephrin type-A receptor 4 (Homo sapiens) (UniProt P54764); details: at 1 µM
[20] = target: T3, Ephrin type-B receptor 2 (Homo sapiens) (UniProt P29323); details: at 0.1 µM;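 also: reported as mean inhibition of EPHB2, from the GSK PKIS dataset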
T3 sequence (whole entry): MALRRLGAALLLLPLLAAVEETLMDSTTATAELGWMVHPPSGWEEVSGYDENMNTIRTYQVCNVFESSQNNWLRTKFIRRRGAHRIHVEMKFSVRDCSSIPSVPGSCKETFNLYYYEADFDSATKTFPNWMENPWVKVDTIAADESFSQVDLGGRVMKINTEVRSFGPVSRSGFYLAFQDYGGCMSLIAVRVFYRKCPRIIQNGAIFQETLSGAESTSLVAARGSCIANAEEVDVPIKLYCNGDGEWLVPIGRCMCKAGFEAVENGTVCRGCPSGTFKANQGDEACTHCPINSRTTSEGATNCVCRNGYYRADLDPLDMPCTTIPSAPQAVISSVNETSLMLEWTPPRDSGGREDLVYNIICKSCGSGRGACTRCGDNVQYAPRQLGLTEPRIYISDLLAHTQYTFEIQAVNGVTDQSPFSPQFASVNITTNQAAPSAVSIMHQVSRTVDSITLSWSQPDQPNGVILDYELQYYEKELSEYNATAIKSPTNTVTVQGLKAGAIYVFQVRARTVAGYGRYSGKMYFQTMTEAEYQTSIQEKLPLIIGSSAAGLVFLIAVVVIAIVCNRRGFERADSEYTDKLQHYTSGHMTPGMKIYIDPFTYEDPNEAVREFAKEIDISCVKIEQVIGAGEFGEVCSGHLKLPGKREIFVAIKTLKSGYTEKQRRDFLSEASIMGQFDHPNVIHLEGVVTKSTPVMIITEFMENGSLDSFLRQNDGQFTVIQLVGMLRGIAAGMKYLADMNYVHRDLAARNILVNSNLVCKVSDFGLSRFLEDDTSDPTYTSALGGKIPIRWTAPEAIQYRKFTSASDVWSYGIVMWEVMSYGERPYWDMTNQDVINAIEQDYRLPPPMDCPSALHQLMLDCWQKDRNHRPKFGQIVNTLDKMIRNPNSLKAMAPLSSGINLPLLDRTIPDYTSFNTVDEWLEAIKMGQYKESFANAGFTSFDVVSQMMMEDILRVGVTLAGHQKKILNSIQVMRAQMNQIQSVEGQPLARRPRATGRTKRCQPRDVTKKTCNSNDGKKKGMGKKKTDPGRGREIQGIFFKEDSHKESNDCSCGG

Sequence of Tyrosine-protein kinase CSK (Homo sapiens) (P41240 2-450 limits assumed): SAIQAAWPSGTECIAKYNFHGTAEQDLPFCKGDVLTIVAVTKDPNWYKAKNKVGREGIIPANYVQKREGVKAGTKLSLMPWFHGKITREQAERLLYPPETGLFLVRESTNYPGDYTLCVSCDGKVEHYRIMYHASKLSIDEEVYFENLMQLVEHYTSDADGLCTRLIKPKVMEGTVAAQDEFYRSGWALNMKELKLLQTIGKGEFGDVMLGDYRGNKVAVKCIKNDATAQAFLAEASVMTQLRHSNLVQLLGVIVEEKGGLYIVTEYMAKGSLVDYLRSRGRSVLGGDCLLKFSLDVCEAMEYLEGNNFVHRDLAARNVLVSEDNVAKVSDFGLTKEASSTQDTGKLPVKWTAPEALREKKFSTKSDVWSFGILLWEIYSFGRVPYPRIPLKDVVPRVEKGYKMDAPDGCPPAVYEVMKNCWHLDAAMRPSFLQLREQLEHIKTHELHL

Row | Structure (SMILES) | inhibition [1] [%] | inhibition [2] [%] | inhibition [3] [%] | inhibition [4] [%] | inhibition [5] [%] | inhibition [6] [%] | inhibition [7] [%] | inhibition [8] [%] | inhibition [9] [%] | inhibition [10] [%] | inhibition [11] [%] | inhibition [12] [%] | inhibition [13] [%] | inhibition [14] [%] | inhibition [15] [%] | inhibition [16] [%] | inhibition [17] [%] | inhibition [18] [%] | inhibition [19] [%] | inhibition [20] [%]
1 | Fc1ccc(-c2ncn(C3CCNCC3)c2-c2ccnc(Oc3ccc4c(c3)OCO4)n2)cc1 | 6.08 | 6.32 | 7.88 | 5.59 | 13.1 | 4.4 | 18.7 | 3.06 | 10.2 | 2.39 | 6.05 | 1.3 | 7.04 | 3.08 | 2.37 | 3.63 | 10.3 | 11.3 | 15.4 | 10.6
2 | NC(=O)c1ccc(Oc2nccc(-c3c(-c4ccc(F)cc4)ncn3C3CCNCC3)n2)cc1 | 4.26 | 0.13 | 0.3 | 0.48 | 1.21 | 3.13 | 2.9 | 2.71 | 5.43 | 2.31 | 4.36 | 3.71 | 1.81 | 2.58 | 1.73 | 2.37 | 5.3 | 8.5 | 11 | 8.08
3 | COc1ccc(-c2ccc3c(NC(=O)C4CC4)n[nH]c3n2)cc1 | 4.87 | 0.86 | 0.84 | 0.14 | 0.71 | -1.64 | 3.91 | -0.19 | 2.45 | -0.2 | 4.06 | -0.83 | 5.32 | 0.96 | 0.05 | 2.4 | 3.41 | 6.38 | 10.4 | 1.78
4 | O=C1Nc2ccc(I)cc2C1=Cc1cc(Br)c(O)c(Br)c1 | 4.94 | 1.45 | 3.44 | 2.85 | -1.18 | -1.9 | 2.8 | 2.43 | 3.74 | 0.08 | 1.77 | -1.49 | -1.12 | 1.35 | 1.12 | 1.79 | 4.64 | 7.31 | 9.77 | 5.47
5 | CCc1cccc(CC)c1/C=C/c1cncc(C(=O)NC)c1 | 0.54 | 1.3 | 6.62 | 3.24 | 6.32 | 4.88 | 3.92 | 1.32 | 2.46 | 2.4 | -0.11 | 1.59 | 4.31 | 3.59 | 2.3 | 2.96 | 2.85 | 5.38 | 5.6 | 7.22
6 | N#Cc1ccc(Oc2nccc(-c3c(-c4ccc(F)cc4)ncn3C3CCNCC3)n2)cc1 | 0.87 | 6.23 | 6.42 | -1.1 | 2.76 | -0.31 | 7.36 | 3.45 | 3.57 | 1.89 | 3.42 | -0.53 | 0.7 | 0.81 | 0.1 | 2.13 | 3.63 | 7.21 | 9.65 | 11
7 | C/C(Nc1ccc(S(N)(=O)=O)cc1)=C1/C(=O)Nc2ccccc21 | -4 | -0.09 | 0.07 | -1.34 | 2.48 | -0.73 | 0.1 | 0.08 | 0.01 | -0.56 | 0.03 | -0.46 | -1.66 | -4.14 | -3.36 | -8.6 | -1.74 | -4.44 | -2.02 | -3.98
8 | Nc1nccc(-c2c(-c3ccc(F)cc3)ncn2C2CCC(O)CC2)n1 (stereo not given) | -0.86 | -0.26 | 13.3 | 4.04 | 35.7 | 18.4 | 76.8 | 4.44 | 33.2 | -1.86 | 0.86 | 1.94 | 15.4 | 0.36 | 2.11 | -4.93 | -1.48 | -4.75 | 14.5 | 7.37
9 | CCC(=O)Nc1ccc(C)c(-c2ccc(C(=O)NCC3CC3)cc2)c1 | 4.34 | 1.85 | 2.57 | 6.56 | 6.12 | 2.49 | 5.47 | 3.28 | 4.44 | 0.82 | 2.33 | -0.94 | 3.59 | -1.79 | -2.2 | 1.95 | 4.02 | 6.75 | 8.5 | 6.82
10 | FC(F)(F)c1cccc(Nc2nccc(-c3cnn4nc(-c5ccccc5)ccc34)n2)c1 | 1.44 | 0.05 | 2.08 | -0.78 | 0.92 | -0.7 | -0.57 | 1.2 | 0.07 | 1.28 | -0.22 | 0.52 | -0.49 | 2 | 0.59 | 2.67 | 3.91 | 5.08 | -4.97 | 4.58
11 | COc1ccc2cc(-c3c(-c4ccncc4)nc(-c4ccc(S(C)(=O)=O)cc4C)n3C)ccc2c1 | 7.9 | -1.21 | -5.12 | 0.26 | 6.12 | 1.94 | 10.5 | 2.4 | 10.6 | 1.37 | 3.3 | 1.66 | 2.57 | 0.22 | 0.86 | 4.84 | 3.83 | 9.07 | 17.6 | 4.7
12 | CCS(=O)(=O)c1ccc(OC)c(Nc2ncc(-c3ccccc3Cl)o2)c1 | 1.96 | 3.73 | 8.46 | -0.49 | 0.66 | -1.25 | 7.46 | 2.33 | 1.22 | 1.78 | 3.29 | -1.69 | -0.03 | 1.32 | 1.73 | 5.46 | 4.36 | 5.58 | 9.33 | 4.99
13 | COc1cc(N2CCN(C(C)C)CC2)ccc1Nc1nc(Nc2ccc(F)cc2C(=O)NC[C@@H](O)CO)c2cc[nH]c2n1 | 6.92 | 0.31 | 1.21 | -0.53 | 0.84 | 0.89 | 11.2 | 5.68 | 8.58 | 4.54 | 25.8 | 11.9 | 60.2 | -2.5 | -3.57 | 0.19 | -0.58 | 9.3 | 12.5 | 3.1
14 | NCc1ccc(-n2c(-c3nonc3N)nc3cnccc32)cc1 | 1.46 | 2.78 | 3.01 | 1.73 | 1.72 | 3.13 | 1.55 | 2.5 | 2.02 | 3.36 | 3.16 | 4.81 | 5.05 | 0.49 | 0.85 | 7 | 4.64 | 9.54 | 5.62 | 6.63
